According to PubChem BioAssay (Tox21):
Results filed as inconclusive are left out. Activity calls are given as the source filed them. The call rests on the fitted dose curve; in most records, active means well fitted curve in the direction sought with a large enough effect in the repeat runs; inconclusive means weak or mixed curves; inactive means no such curve, though single readings can be large; an effect the other way counts as inactive or inconclusive.

Assays:
[1] = qHTS RealTime-Glo MT Cell Viability Assay in HepG2 cells - 40 hour (AID 1224870); further: nearly all actives have a fitted effect of over 50% in size; further: potency means the concentration at half of the fitted maximal effect
Method in brief: (§1)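 HepG2 cells mixed with RealTime-Glo MT reagents (NanoLuc plus cell-permeant prosubstrate) were seeded at 600 cells/well, incubated 5 h at 37 C/5% CO2, then pinned with compounds in DMSO; nonlytic luminescence tracked viability during 40 h treatment.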

[2] = A CellTox Green Cytotoxicity Assay to monitor cytotoxicity in HEK293 cells - 40 hour (AID 1224871); further: nearly all actives have a fitted effect of over 45% in size
Method in brief: (§2)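 Fluorescence intensity, read at 0, 8, 16, 24, 32 and 40 h of compound treatment, reflected dye binding to DNA of dead HEK293 cells; compounds (23 nL, DMSO) were added 5 h after plating cells with reagent.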

[3] = qHTS RealTime-Glo MT Cell Viability Assay in HEK293 cells - 16 hour (AID 1224872); further: nearly all actives have a fitted effect of over 50% in size; further: potency means the concentration at half of the fitted maximal effect; on activity change, negative = cytotoxicity: top concentration of the series differs between compounds
Method in brief: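 Assay medium contained NanoLuc luciferase plus cell-permeant prosubstrate, added with HEK293 cells at 600 cells/well. After 5 h at 37 C/5% CO2 compounds were added; plates stayed at 37 C for 40 h with serial luminescence reads.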

[4] = qHTS RealTime-Glo MT Cell Viability Assay in HepG2 cells - 8 hour (AID 1224873); further: nearly all actives have a fitted effect of over 55% in size
Method in brief: as §1

[5] = A CellTox Green Cytotoxicity Assay to monitor cytotoxicity in HEK293 cells - 24 hour (AID 1224875); further: series mostly up to about 77 µM; nearly all actives have a fitted effect of over 45% in size
Method in brief: as §2

[6] = qHTS RealTime-Glo MT Cell Viability Assay in HepG2 cells - 32 hour (AID 1224877); further: nearly all actives have a fitted effect of over 55% in size; further: potency means the concentration at half of the fitted maximal effect
Method in brief: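 qHTS, HepG2, 600 cells/well, RealTime-Glo (NanoLuc + prosubstrate) added with cells; 5 h preincubation; DMSO compound addition; 37 C; luminescence at 0/8/16/24/32/40 h.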

[7] = A CellTox Green Cytotoxicity Assay to monitor cytotoxicity in HepG2 cells - 24 hour (AID 1224878); further: nearly all actives have a fitted effect of over 45% in size
Method in brief: (§3)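 Using 1536-well format, dye-containing HepG2 suspension was seeded, allowed 5 h at 37 C/5% CO2, dosed by pintool with compounds, positive and negative controls, and imaged for fluorescence across 40 h.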

[8] = A CellTox Green Cytotoxicity Assay to monitor cytotoxicity in HepG2 cells - 40 hour (AID 1224879); further: nearly all actives have a fitted effect of over 40% in size
Method in brief: as §3

[9] = A CellTox Green Cytotoxicity Assay to monitor cytotoxicity in HepG2 cells - 16 hour (AID 1224876); further: nearly all actives have a fitted effect of over 45% in size
Method in brief: as §3

[10] = qHTS RealTime-Glo MT Cell Viability Assay in HEK293 cells - 40 hour (AID 1224874); details: RealTime-Glo luminescence; max response: active compounds read low; further: nearly all actives have a fitted effect of over 50% in size; further: potency means the concentration at half of the fitted maximal effect
Method in brief: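 Viable HEK293 cells reduce a cell-permeant prosubstrate; the product diffuses out and is consumed by NanoLuc in the medium to give light. Compounds went in after a 5 h incubation and plates were read over the treatment course.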
On the % scale 0 is the no-effect control and ±100 the full control effect.

COc1ccc(COC=O)cc1
inactive: Potency [1] | Potency [2] | Potency [3] | outcome [4] | Potency [5] | Potency [6] | Potency [7] | Potency [8]

COc1cccc(OC)c1
inactive: Potency [1] | Potency [2] | Potency [3] | outcome [4] | Potency [5] | Potency [6] | Potency [7]

Nc1nc2c(ncn2CCC(CO)CO)c(=O)[nH]1
inactive: Potency [1] | Potency [2] | Potency [3] | outcome [4] | Potency [5] | Potency [9] | Potency [6] | Potency [7] | Potency [8]

CC(=O)NC(Cc1ccccc1)C(=O)O (configuration not stated)
inactive: Potency [1] | Potency [2] | Potency [3] | outcome [4] | Potency [5] | Potency [9] | Potency [6] | Potency [7] | Potency [8]

NC(=S)Nc1cccc2ccccc12
inactive: activity change, negative = cytotoxic [1] -4.8% [at 6.97 µM] | cytotoxicity increase [2] 0.339% [at 6.97 µM] | activity change, negative = cytotoxicity [3] 14.8% [at 6.97 µM] | max response [10] 16.5% | activity change [5] 0.127% [at 6.97 µM, active compounds read high] | cytotoxicity increase [9] 1.42% [at 6.97 µM] | activity change, negative = cytotoxic [6] -0.0723% [at 6.97 µM] | cytotoxicity [7] -1.06% [at 6.97 µM]

CC(=O)CCc1ccc(O)cc1
inactive: Potency [1] | Potency [2] | Potency [3] | outcome [4] | Potency [9] | Potency [6] | Potency [7] | Potency [8]

N#CCN(CC#N)CCN(CC#N)CC#N
inactive: Potency [1] | Potency [2] | Potency [3] | max response [10] 4.6% | Potency [5] | Potency [9] | Potency [6] | Potency [7]

NCCN1CCNC1=O
inactive: Potency [1] | Potency [2] | Potency [3] | outcome [4] | Potency [5] | Potency [6] | Potency [7] | Potency [8]

NCCNC(=O)c1ccc(Cl)cn1
inactive: Potency [1] | Potency [2] | Potency [3] | max response [10] 0.469% | Potency [5] | Potency [9] | Potency [6] | Potency [7] | Potency [8]

CC(=O)O[C@H](CC(=O)[O-])C[N+](C)(C)C
inactive: Potency [1] | Potency [2] | Potency [3] | outcome [4] | Potency [5] | Potency [6] | Potency [7] | Potency [8]

CCCc1ccc(N)cc1
inactive: Potency [1] | Potency [2] | Potency [3] | outcome [4] | Potency [9] | Potency [6] | Potency [7] | Potency [8]

CC(C)CCCCCCN
inactive: Potency [1] | Potency [2] | Potency [3] | max response [10] -7.14% | Potency [5] | Potency [9] | Potency [6] | Potency [7] | Potency [8]

CC(C)(O)Cc1ccccc1
inactive: Potency [1] | Potency [2] | Potency [3] | outcome [4] | Potency [6] | Potency [7] | Potency [8]

CCn1cc(C(=O)O)c(=O)c2cc(F)c(N3CCN(C)CC3)cc21
inactive: activity change, negative = cytotoxic [1] 1.6% [at 15.8 µM] | cytotoxicity increase [2] -12.2% [at 15.8 µM] | activity change, negative = cytotoxicity [3] 4.51% [at 15.8 µM] | viability change, negative = cytotoxic [4] 2.21% [at 15.8 µM] | activity change, negative = cytotoxic [6] 1.05% [at 15.8 µM] | cytotoxicity [7] -13.3% [at 15.8 µM] | cytotoxicity increase [8] -14.4% [at 15.8 µM]

C#CC(O)CCCCC (configuration not stated)
inactive: Potency [1] | Potency [2] | Potency [3] | max response [10] 8.88% | Potency [5] | Potency [9] | Potency [6] | Potency [7] | Potency [8]

CCCCc1ccc(N)cc1
inactive: Potency [1] | Potency [2] | Potency [3] | outcome [4] | Potency [5] | Potency [9] | Potency [6] | Potency [7] | Potency [8]

CCCC(C)CO (configuration not stated)
inactive: Potency [1] | Potency [2] | Potency [3] | outcome [4] | Potency [5] | Potency [9] | Potency [6] | Potency [7] | Potency [8]

CC/C=C\C#N
inactive: Potency [1] | Potency [2] | Potency [3] | max response [10] 20.1% | Potency [5] | Potency [9] | Potency [6] | Potency [7] | Potency [8]

CC(C)N1C(=O)c2ccccc2C1=O
inactive: Potency [1] | Potency [2] | Potency [3] | outcome [4] | Potency [5] | Potency [9] | Potency [6] | Potency [7] | Potency [8]

CCn1c(=O)c2c(nc(/C=C/c3ccc(OC)c(OC)c3)n2C)n(CC)c1=O
inactive: Potency [1] | Potency [2] | Potency [5] | Potency [9] | Potency [6] | Potency [7] | Potency [8]
active: Potency [3] 1.69 µM | Potency [10] 1.69 µM

CCCOc1ccccc1-c1nc2n[nH]nc2c(=O)[nH]1
inactive: Potency [1] | Potency [2] | Potency [3] | outcome [4] | Potency [5] | Potency [9] | Potency [6] | Potency [7] | Potency [8]

OCc1ccccn1
inactive: Potency [1] | Potency [2] | Potency [3] | outcome [4] | Potency [5] | Potency [6] | Potency [7] | Potency [8]

CCCCCCCCCCCCI
active: Potency [1] 22 µM | Potency [6] 24.7 µM
inactive: Potency [2] | Potency [3] | outcome [4] | Potency [5] | Potency [9] | Potency [7] | Potency [8]

COc1cc(C)cc(O)c1
inactive: Potency [1] | Potency [2] | Potency [3] | max response [10] -14.5% | Potency [5] | Potency [9] | Potency [6] | Potency [7] | Potency [8]
